Counter-ions that a name gives are not always drawn.
Columns and labels:
Assay in all cases: thermal shift delta Tm vs DMSO control; higher = stronger stabilization (binding)
Conditions in all cases: 12.5 µM; protein concentration 2 µM
LOC_OS01G57100-cb003 = system: LOC_OS01G57100-cb003
Summary of the method: (§1)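 The melting temperature shift given here is a triplicate mean, measured against protein that received only DMSO. Melting temperatures came from Boltzmann fits of differential scanning fluorimetry data on E. coli-expressed, purified rice kinase domain constructs. Each 19.5 μl well contained 2 μM kinase, 100 mM potassium phosphate pH 7.5, 150 mM NaCl, 10% glycerol, 5 × SYPRO Orange and compound in DMSO. Plates were scanned from 25°C to 95°C at 0.05°C/s.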

LOC_OS01G60330-cb001 = system: LOC_OS01G60330-cb001
Summary of the method: as §1

LOC_OS01G60700-cb002 = system: LOC_OS01G60700-cb002
Summary of the method: as §1

LOC_OS01G63280-cb003 = system: LOC_OS01G63280-cb003
Summary of the method: as §1

LOC_OS01G67340-cb003 = system: LOC_OS01G67340-cb003
Summary of the method: as §1

LOC_OS01G70970-cb002 = system: LOC_OS01G70970-cb002
Summary of the method: as §1

LOC_OS02G07810-cb001 = system: LOC_OS02G07810-cb001
Summary of the method: as §1

LOC_OS02G08530-cb003 = system: LOC_OS02G08530-cb003
Summary of the method: as §1

LOC_OS02G14120-cb001 = system: LOC_OS02G14120-cb001
Summary of the method: as §1

LOC_OS02G17970-cb001 = system: LOC_OS02G17970-cb001
Summary of the method: as §1

LOC_OS02G45750-cb003 = system: LOC_OS02G45750-cb003
Summary of the method: as §1

LOC_OS02G54510-cb004 = system: LOC_OS02G54510-cb004
Summary of the method: as §1

LOC_OS03G04050-cb001 = system: LOC_OS03G04050-cb001
Summary of the method: as §1

LOC_OS03G12390-cb001 = system: LOC_OS03G12390-cb001
Summary of the method: as §1

LOC_OS03G27990-cb004 = system: LOC_OS03G27990-cb004
Summary of the method: as §1

LOC_OS03G50450-cb001 = system: LOC_OS03G50450-cb001
Summary of the method: as §1

LOC_OS03G50810-cb003 = system: LOC_OS03G50810-cb003
Summary of the method: as §1

LOC_OS04G35114-cb001 = system: LOC_OS04G35114-cb001
Summary of the method: as §1

LOC_OS04G38480-cb003 = system: T1, LOC_OS04G38480-cb003
T1 sequence (whole entry): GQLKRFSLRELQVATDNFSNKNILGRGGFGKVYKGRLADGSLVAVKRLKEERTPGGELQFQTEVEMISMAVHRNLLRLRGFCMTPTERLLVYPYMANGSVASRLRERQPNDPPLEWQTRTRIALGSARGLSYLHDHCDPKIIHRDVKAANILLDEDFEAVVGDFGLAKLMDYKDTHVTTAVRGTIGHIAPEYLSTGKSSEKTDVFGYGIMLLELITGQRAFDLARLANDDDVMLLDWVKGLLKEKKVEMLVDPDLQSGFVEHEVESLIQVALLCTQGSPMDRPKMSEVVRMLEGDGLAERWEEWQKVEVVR
Summary of the method: as §1

LOC_OS04G41100-cb001 = system: T2, LOC_OS04G41100-cb001
T2 sequence (whole entry): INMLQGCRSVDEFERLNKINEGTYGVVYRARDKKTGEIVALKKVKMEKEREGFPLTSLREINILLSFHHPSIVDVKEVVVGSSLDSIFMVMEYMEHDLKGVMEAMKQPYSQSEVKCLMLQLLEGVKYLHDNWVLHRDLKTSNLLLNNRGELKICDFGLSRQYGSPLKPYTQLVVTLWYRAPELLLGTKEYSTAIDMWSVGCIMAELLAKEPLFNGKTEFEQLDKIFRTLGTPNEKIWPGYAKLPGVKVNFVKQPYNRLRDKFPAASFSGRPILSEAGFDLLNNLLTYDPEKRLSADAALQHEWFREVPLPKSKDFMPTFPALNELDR
Summary of the method: as §1

Row | SMILES | thermal shift delta Tm (LOC_OS01G57100-cb003) | thermal shift delta Tm (LOC_OS01G60330-cb001) | thermal shift delta Tm (LOC_OS01G60700-cb002) | thermal shift delta Tm (LOC_OS01G63280-cb003) | thermal shift delta Tm (LOC_OS01G67340-cb003) | thermal shift delta Tm (LOC_OS01G70970-cb002) | thermal shift delta Tm (LOC_OS02G07810-cb001) | thermal shift delta Tm (LOC_OS02G08530-cb003) | thermal shift delta Tm (LOC_OS02G14120-cb001) | thermal shift delta Tm (LOC_OS02G17970-cb001) | thermal shift delta Tm (LOC_OS02G45750-cb003) | thermal shift delta Tm (LOC_OS02G54510-cb004) | thermal shift delta Tm (LOC_OS03G04050-cb001) | thermal shift delta Tm (LOC_OS03G12390-cb001) | thermal shift delta Tm (LOC_OS03G27990-cb004) | thermal shift delta Tm (LOC_OS03G50450-cb001) | thermal shift delta Tm (LOC_OS03G50810-cb003) | thermal shift delta Tm (LOC_OS04G35114-cb001) | thermal shift delta Tm (LOC_OS04G38480-cb003) | thermal shift delta Tm (LOC_OS04G41100-cb001)
1 | CCc1cc(Nc2nccc(-c3c(-c4ccc(OC)c(C(=O)Nc5c(F)cccc5F)c4)nc4ccccn34)n2)c(OC)cc1N1CCC(N2CCN(S(C)(=O)=O)CC2)CC1 | 1.35 °C | 0.65 °C | 1.19 °C | 0.43 °C | 0.06 °C | 0.26 °C | 0.77 °C | 0.82 °C | 0.04 °C | 0.47 °C | -0.02 °C | 0.08 °C | 0.66 °C | 0.08 °C | 0.49 °C | 0.27 °C | 0.2 °C | 0.36 °C | 0.7 °C | 0.67 °C
2 | CN(C)Cc1cccc(N=C(c2ccccc2)c2c(O)[nH]c3cc(C(=O)N(C)C)ccc23)c1 | 0.86 °C | 0.56 °C | 0.46 °C | 0.74 °C | 0.8 °C | 0.24 °C | 1.05 °C | 0.71 °C | 1.17 °C | 1.25 °C | 4.33 °C | 0.4 °C | 0.44 °C | 0.66 °C | 1.19 °C | 0.55 °C | 2.45 °C | 5.85 °C | 0.55 °C | 0.45 °C
3 | CC#CC(=O)N1CC[C@@H](n2c(=O)n(-c3ccc(Oc4ccccc4)cc3)c3c(N)ncnc32)C1 [ONO-4059 (GS-4059) hydrochloride] | 0.49 °C | 0.71 °C | 0.99 °C | -0.08 °C | 0.27 °C | 0.11 °C | 0.05 °C | 0.27 °C | 0.04 °C | 0.51 °C | 0.78 °C | 0.65 °C | 0.51 °C | -0.67 °C | 0.44 °C | 0.4 °C | 0.3 °C | 0.12 °C | 0.62 °C | 0.03 °C
4 | COc1ccc(-c2ccc3c(N4CCOC[C@@H]4C)nc(N4CCOC[C@@H]4C)nc3n2)cc1CO | 0.87 °C | 0.93 °C | 0.64 °C | -0.13 °C | -0.69 °C | 0.1 °C | 0.28 °C | 0.31 °C | -1.22 °C | -0.06 °C | 0.67 °C | 0.38 °C | 0.33 °C | -0.12 °C | 0.09 °C | 0.41 °C | 0.18 °C | 0.4 °C | -0.21 °C | 0.57 °C
5 | CN(C)C[C@@H]1CCn2cc(c3ccccc32)C2=C(C(=O)NC2=O)c2cn(c3ccccc23)CCO1 | 2.1 °C | 0.51 °C | 2.42 °C | 0.43 °C | 0.03 °C | 0.53 °C | 0.54 °C | 1.19 °C | 2.29 °C | 1.69 °C | -0.25 °C | 0.16 °C | 0.36 °C | 0.08 °C | 0.5 °C | -0.45 °C | 1.85 °C | 6.19 °C | 2.42 °C | 0.73 °C
